According to the supplement of paper PMC11732987, “Enantioselective OTUD7B fragment discovery through chemoproteomics screening and high-throughput optimisation” (Communications Chemistry, 2025):

What was measured:
Test in all cases: log2 ratio of Biotin-Ahx-Ub-VS probe labelling (fragment/DMSO); higher = less target engagement (more negative = stronger competition), active = hit call of the paper (q ≤ 0.05, log2 ratio ≤ -1)
Conditions in all cases: compound concentration: 200 uM; treatment time: 3 h
USP42 = molecular target: T1, USP42 (UniProt Q9H9J4)
T1 sequence (whole entry): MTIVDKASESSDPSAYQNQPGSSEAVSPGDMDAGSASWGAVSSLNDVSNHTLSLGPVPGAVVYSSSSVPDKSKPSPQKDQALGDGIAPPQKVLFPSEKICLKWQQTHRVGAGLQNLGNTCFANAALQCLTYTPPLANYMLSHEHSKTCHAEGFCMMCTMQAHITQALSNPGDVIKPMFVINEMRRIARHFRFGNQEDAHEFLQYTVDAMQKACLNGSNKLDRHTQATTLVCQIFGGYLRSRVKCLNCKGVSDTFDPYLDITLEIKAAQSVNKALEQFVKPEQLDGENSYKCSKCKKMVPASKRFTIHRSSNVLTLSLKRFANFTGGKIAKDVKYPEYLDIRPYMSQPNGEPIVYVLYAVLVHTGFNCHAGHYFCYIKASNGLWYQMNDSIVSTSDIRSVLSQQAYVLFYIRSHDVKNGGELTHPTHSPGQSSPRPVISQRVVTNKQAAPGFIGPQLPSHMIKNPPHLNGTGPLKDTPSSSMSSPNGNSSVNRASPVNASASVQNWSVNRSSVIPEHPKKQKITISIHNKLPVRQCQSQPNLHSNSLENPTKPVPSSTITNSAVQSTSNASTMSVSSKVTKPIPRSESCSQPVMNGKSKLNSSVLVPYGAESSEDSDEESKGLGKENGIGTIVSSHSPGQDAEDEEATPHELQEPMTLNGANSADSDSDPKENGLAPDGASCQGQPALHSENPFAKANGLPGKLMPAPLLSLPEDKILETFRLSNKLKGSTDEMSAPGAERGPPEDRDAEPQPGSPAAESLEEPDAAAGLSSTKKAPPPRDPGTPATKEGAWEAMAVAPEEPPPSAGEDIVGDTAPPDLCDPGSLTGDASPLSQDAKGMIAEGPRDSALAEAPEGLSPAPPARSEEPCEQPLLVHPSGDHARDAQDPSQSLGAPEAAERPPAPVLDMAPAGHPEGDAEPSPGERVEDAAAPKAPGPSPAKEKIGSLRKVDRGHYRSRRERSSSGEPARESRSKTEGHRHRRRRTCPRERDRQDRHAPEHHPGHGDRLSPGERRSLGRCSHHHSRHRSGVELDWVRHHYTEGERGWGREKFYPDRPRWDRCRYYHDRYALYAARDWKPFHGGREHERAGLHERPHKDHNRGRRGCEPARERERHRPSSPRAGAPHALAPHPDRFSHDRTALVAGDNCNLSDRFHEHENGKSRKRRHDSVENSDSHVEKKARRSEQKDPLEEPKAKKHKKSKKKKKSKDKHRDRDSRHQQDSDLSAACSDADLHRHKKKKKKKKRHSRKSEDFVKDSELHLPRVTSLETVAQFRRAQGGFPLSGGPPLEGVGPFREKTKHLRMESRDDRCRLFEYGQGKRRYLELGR
Summary of the method: (§1)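 Labelled DUBs from HEK293T lysate were NeutrAvidin-enriched, digested with LysC and trypsin, and run by diaPASEF LC-MS/MS. Before that, each 495 µg sample in Tris/CHAPS/IGEPAL buffer with protease inhibitors was treated in triplicate with fragment at 200 µM or vehicle for 3 h, then with Biotin-Ahx-Ub-VS at 0.5 µM final for 1 h. Values are average log2 ratios of fragment over vehicle by unpaired t-test, based on global-median-normalised Spectronaut label-free quantities from proteins with ≥2 unique peptides.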

USP46 = USP46 (UniProt P62068)
USP46, sequence (P62068 whole entry): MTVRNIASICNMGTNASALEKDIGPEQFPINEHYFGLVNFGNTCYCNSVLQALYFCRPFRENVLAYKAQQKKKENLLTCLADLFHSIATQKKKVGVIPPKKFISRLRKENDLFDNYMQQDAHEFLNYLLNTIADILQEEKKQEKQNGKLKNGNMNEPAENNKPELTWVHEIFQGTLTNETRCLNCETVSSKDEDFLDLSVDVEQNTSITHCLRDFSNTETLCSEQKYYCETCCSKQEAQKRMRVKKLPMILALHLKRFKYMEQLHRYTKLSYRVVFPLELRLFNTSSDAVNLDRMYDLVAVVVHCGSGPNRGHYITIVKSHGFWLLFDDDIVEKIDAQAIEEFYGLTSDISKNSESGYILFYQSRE
Summary of the method: as §1

USP47 = molecular target: T2, USP47 (UniProt Q96K76)
T2 sequence (whole entry): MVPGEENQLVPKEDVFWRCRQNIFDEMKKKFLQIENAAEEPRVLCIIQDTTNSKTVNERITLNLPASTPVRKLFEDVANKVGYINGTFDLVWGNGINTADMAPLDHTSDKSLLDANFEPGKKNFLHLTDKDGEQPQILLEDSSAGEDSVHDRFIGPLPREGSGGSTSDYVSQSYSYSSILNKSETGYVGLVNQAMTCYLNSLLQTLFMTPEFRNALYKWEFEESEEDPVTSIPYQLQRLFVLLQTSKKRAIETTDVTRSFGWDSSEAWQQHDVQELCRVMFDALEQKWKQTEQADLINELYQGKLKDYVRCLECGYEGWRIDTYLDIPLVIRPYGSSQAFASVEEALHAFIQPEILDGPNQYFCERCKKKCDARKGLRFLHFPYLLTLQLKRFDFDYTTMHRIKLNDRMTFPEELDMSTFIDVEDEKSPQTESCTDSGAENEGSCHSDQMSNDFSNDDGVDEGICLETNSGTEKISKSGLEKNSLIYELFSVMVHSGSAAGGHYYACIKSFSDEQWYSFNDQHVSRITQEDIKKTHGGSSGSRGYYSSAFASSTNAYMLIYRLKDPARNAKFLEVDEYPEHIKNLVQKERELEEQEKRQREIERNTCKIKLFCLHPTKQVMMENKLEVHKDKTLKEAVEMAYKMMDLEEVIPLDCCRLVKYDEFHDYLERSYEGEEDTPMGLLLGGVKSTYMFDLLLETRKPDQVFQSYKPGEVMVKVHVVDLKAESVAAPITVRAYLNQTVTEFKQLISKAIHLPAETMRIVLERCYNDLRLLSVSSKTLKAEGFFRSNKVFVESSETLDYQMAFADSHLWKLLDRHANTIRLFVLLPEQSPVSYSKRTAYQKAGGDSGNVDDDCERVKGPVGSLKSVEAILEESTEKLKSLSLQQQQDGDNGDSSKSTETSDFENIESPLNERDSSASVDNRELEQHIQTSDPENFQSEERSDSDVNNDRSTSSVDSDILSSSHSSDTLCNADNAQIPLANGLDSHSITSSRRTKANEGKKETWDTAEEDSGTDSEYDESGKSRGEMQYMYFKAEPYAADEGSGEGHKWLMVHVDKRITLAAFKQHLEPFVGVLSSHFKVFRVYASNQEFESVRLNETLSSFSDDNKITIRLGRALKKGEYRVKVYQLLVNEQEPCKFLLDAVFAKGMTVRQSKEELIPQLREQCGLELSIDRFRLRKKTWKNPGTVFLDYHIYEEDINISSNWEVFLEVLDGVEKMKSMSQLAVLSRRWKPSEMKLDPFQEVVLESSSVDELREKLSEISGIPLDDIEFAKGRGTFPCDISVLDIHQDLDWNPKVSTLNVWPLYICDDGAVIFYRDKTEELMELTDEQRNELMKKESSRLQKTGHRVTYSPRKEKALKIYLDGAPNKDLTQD
Summary of the method: as §1

USP48 = molecular target: T3, USP48 (UniProt Q86UV5)
T3 sequence (whole entry): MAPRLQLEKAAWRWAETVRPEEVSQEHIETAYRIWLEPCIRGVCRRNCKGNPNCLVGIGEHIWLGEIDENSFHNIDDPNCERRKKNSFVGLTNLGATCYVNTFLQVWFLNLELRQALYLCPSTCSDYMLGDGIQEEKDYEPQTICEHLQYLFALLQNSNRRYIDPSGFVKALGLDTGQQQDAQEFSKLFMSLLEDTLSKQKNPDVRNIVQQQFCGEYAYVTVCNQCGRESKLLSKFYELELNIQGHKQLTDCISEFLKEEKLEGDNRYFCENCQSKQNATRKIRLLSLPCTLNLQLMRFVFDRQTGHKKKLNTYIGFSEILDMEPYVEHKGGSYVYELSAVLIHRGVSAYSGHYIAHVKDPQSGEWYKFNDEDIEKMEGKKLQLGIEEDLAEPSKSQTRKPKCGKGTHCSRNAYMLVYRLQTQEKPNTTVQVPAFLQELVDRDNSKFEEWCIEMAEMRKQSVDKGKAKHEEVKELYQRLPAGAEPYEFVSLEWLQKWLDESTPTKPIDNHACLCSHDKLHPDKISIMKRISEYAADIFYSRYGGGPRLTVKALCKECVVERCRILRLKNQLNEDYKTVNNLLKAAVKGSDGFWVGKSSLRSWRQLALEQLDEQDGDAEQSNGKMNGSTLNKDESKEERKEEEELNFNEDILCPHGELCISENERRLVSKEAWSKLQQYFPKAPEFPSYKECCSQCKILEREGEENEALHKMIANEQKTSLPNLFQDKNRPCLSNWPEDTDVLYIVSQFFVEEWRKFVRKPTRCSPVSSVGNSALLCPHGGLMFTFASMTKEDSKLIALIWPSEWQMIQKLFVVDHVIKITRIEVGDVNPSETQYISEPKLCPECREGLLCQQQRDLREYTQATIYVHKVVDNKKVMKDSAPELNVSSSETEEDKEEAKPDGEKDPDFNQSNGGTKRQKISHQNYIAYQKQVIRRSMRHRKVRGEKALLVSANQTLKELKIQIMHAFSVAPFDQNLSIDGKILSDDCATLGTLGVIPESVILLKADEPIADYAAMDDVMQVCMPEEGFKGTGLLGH
Summary of the method: as §1

USP5 = molecular target: T4, USP5 (UniProt P45974)
T4 sequence (whole entry): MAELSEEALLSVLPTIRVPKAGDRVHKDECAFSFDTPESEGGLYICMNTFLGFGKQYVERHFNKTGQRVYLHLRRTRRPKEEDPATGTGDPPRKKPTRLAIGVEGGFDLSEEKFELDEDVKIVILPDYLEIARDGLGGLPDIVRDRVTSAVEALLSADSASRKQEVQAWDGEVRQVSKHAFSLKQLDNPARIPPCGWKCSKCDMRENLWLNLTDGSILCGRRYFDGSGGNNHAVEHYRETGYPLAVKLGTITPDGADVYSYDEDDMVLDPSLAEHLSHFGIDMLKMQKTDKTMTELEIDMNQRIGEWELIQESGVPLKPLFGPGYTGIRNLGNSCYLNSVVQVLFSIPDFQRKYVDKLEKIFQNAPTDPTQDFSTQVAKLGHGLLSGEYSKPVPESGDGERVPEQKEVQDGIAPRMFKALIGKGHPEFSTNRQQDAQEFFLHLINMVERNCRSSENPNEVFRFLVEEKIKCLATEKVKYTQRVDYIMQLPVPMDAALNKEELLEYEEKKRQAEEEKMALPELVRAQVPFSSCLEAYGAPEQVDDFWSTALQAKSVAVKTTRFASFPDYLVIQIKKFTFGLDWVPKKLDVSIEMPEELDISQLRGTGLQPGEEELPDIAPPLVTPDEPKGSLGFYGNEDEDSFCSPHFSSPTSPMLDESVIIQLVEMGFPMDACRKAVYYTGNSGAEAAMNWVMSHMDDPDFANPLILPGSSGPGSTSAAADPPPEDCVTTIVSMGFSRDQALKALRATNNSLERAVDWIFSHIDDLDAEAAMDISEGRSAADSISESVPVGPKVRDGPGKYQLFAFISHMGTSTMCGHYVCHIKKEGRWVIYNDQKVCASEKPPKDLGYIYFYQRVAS
Summary of the method: as §1

USP54 = USP54 (UniProt Q70EL1)
USP54, sequence (Q70EL1 whole entry): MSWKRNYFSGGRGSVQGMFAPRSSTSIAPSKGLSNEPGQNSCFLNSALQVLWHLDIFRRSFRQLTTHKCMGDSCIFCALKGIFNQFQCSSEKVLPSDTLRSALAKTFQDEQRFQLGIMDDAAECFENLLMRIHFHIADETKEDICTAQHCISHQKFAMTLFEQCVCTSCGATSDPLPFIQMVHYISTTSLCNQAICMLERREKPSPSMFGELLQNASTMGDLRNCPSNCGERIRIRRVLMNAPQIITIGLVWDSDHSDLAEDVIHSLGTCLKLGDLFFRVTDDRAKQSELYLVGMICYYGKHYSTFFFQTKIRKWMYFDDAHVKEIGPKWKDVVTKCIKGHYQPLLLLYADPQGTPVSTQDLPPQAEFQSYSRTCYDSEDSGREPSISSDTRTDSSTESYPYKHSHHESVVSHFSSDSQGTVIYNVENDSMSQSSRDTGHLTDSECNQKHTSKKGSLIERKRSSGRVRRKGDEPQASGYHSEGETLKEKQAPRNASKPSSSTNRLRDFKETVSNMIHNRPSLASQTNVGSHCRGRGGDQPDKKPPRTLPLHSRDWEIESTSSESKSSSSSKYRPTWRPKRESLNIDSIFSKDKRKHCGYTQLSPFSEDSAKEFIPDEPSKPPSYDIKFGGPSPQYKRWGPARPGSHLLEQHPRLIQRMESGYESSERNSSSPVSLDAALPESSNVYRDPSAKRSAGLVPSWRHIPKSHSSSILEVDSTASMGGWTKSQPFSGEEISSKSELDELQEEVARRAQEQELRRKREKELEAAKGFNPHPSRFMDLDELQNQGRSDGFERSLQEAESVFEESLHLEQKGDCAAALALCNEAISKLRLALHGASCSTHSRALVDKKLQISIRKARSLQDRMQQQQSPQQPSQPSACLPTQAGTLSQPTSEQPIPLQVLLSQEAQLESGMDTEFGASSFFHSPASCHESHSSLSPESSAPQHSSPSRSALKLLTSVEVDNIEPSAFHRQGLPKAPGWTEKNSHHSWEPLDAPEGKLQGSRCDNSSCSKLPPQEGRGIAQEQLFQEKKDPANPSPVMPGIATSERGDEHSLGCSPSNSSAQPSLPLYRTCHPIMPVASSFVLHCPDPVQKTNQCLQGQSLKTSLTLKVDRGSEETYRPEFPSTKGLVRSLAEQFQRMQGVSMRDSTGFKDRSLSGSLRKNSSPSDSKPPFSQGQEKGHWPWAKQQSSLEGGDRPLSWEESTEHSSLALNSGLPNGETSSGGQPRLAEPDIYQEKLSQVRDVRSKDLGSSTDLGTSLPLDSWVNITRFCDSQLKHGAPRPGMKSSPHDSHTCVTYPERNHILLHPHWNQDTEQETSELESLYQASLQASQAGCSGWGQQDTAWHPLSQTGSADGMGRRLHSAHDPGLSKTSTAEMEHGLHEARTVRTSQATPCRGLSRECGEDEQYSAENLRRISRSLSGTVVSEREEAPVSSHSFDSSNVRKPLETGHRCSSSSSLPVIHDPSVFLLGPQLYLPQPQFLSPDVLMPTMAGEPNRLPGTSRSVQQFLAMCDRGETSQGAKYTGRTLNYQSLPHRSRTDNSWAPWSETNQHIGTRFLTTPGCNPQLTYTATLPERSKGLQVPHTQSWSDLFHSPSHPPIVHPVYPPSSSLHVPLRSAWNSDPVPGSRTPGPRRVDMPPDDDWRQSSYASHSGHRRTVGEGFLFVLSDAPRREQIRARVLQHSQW
Summary of the method: as §1

USP7 = USP7 (UniProt Q93009)
USP7, sequence (Q93009 whole entry, looked up): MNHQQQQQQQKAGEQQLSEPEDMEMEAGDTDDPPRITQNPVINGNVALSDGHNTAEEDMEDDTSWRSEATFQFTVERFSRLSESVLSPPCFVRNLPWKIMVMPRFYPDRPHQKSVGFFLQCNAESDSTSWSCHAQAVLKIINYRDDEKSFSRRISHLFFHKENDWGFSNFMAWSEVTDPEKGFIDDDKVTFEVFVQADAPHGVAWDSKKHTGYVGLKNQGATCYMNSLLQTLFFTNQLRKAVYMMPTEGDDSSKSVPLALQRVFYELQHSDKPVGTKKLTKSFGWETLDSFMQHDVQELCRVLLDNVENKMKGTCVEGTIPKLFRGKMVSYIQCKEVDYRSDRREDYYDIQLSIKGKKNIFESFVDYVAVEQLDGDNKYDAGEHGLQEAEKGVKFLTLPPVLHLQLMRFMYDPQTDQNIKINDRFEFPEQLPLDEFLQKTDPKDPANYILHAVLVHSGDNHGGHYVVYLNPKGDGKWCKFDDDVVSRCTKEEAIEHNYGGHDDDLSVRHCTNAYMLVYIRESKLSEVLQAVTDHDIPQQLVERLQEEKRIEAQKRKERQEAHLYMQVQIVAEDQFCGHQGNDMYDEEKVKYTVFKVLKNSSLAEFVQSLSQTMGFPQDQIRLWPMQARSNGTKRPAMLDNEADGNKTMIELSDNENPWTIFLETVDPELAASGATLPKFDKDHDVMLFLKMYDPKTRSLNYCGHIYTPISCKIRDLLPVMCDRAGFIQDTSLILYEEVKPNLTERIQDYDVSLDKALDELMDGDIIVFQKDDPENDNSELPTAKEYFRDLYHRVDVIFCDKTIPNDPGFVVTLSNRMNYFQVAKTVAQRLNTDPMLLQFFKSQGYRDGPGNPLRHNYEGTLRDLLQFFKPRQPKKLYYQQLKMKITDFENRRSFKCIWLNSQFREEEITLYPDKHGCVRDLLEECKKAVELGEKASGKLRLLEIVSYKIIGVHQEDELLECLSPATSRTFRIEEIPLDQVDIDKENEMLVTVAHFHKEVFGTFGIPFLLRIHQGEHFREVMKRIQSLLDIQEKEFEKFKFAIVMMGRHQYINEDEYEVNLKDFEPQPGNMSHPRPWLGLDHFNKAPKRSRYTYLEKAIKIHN
Summary of the method: as §1

USP8 = molecular target: T5, USP8 (UniProt P40818)
T5 sequence (whole entry): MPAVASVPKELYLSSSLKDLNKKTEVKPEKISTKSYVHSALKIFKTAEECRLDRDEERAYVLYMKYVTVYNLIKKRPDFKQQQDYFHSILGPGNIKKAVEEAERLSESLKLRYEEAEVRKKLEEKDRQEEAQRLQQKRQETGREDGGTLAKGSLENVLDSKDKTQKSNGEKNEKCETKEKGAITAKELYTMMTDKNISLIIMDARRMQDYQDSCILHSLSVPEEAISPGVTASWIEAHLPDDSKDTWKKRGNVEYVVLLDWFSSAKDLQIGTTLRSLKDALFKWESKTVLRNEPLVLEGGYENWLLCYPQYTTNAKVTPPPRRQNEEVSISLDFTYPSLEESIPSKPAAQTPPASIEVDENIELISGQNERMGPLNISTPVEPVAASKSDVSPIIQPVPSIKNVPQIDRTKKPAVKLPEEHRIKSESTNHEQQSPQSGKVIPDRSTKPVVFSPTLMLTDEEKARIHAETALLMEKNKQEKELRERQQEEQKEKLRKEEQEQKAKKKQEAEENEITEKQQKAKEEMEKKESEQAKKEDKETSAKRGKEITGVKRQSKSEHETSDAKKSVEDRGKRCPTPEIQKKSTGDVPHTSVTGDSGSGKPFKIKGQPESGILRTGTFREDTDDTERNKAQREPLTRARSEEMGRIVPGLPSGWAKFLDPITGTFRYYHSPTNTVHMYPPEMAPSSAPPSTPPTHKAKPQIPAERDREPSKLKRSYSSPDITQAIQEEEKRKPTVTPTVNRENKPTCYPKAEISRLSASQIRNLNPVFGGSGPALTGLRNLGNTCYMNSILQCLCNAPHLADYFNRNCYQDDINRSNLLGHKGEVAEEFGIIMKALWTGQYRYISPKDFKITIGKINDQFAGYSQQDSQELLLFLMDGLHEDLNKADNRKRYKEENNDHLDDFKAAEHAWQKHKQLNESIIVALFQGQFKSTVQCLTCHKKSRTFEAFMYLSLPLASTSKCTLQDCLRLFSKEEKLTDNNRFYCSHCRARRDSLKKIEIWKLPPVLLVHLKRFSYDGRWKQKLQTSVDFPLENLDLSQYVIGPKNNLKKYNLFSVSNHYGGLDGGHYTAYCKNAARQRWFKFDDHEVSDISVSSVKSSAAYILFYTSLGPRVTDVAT
Summary of the method: as §1

Measured: log2 ratio of Biotin-Ahx-Ub-VS probe labelling

O=C(CCl)NCc1cccc(N2CCCC2=O)c1
inactive: USP42 -0.175 | USP46 0.179 | USP47 0.109 | USP48 -0.0848 | USP5 0.238 | USP54 0.342 | USP7 -0.0593 | USP8 -0.147
